Inconclusive results are not listed. A call without a number means that no potency is given here. Calls of active or inactive are those of the source. Calls come from the whole dose curve; as a rule, active = well fitted inhibition curve with a large enough effect; inconclusive = small, poorly fitted or top-dose-only effect; inactive = flat fitted curve, though single readings scatter.

Calcium and integrin-binding protein 1 (Homo sapiens), sequence (Q99828 whole entry, looked up): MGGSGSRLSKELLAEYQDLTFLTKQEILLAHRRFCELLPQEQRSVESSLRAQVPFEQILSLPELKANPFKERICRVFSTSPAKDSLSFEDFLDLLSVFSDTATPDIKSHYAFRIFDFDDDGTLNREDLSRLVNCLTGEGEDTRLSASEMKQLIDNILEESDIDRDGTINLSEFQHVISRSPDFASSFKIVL

The target of the experiment is Calcium and integrin-binding protein 1 (Homo sapiens) (UniProt Q99828). Put plainly: Primary qHTS for Identification of Calcium Integrin Binding Protein 1 (CIB1) Competitor (AID 1508620).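 Note: GST tagged CIB1 binding a fluorescein labelled alphaIIb integrin peptide tracer; top concentration of the series differs between compounds.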 The note with it: CIB1-GST / FITC-alphaIIb peptide fluorescence polarization; series mostly up to 114 µM. The procedure, abridged:
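Fluorescence polarization competition: CIB1-GST (1 uM final) preincubated with compound 15 min at room temperature, then FITC-labeled alphaIIb peptide (100 nM final) added for another 15 min. Polarization read at Ex 480/Em 540.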
(In general: Quantitative high-throughput screening tests each substance at several concentrations.)
Regarding `Cc1ccc(OCCn2c(CCNC(=O)c3ccco3)nc3ccccc32)cc1`, the Potency result is “inactive”. For `CCOc1ccc(CCNC(=O)c2ccc(C3(C(F)(F)F)N=N3)cc2)cc1OCC`, the Potency result was “inactive”. The value for `O=C(O)CCc1cc(F)c(S(=O)(=O)N2CCN(S(=O)(=O)c3ccc4c(c3)OCCO4)CC2)cc1F` was “inactive”; that for `CCCCN(CCCNC(=S)NCCCc1cnc[nH]1)c1ccc(Br)cn1` was “inactive”; that for `CCc1ccc(NC(=O)c2cnn3c(C)cc(C)nc23)cc1` was “inactive”. The entry for `Cn1nnnc1Sc1ncnc2scc(-c3ccccc3Cl)c12` is “inactive”; for `OCc1ccnc(NC(=S)N2CCN(c3cccc(C(F)(F)F)c3)CC2)c1` it is “inactive”. The entry for `COc1ccc(C2=Nn3c(nnc3-c3ccccc3C)SC2)cc1OC` is “inactive”; for `N#Cc1nc(Nc2cccc(C(F)(F)F)c2)nc(NC2CCCC2)n1` it is “inactive”. As for `Nc1cccc([S+](=O)([O-])N2CCCN([S+](=O)([O-])c3cccc(N)c3)CC2)c1`, the Potency result was “inactive”.

For `Cc1cc2c(s1)c1cnn(Cc3cc(OC(F)(F)F)ccc3F)c(=O)c1n2C`, the Potency entry is “inactive”. The value for `O=C1c2ccccc2NC(c2ccc(Br)o2)N1O` (stereo not given) was “inactive”; that for `O=C1c2ccccc2NC(c2ccc(-c3ccc(Br)cc3)o2)N1O` (stereo not given) was “inactive”; that for `O=C(Nc1ccc(Cl)nc1)Nc1nnc(-c2ccncc2)s1` was “inactive”. The entry for `CC(C)(C)OC(=O)N1CCN(c2ccc(NCc3ccc(-c4ccc(C#N)cc4)o3)nc2)CC1` is “inactive”; for `CCOc1ccccc1-c1nnc2n1N=C(c1cc(OC)cc(OC)c1)CS2` it is “inactive”; for `N=c1c2c(ccn1CCc1ccccc1)Oc1ccc3ccccc3c1C2c1ccccc1` (stereo not given) it is “inactive”. The entry for `Cc1cccc(-c2csc(N3CCC(C(N)=O)CC3)n2)c1` is “inactive”; for `N#Cc1c(-c2cccc(O)c2)no[n+]1[O-]` it is “inactive”.

Turning to `Cc1cc(NS(=O)(=O)c2ccc(NC(=O)Cc3ccc4ccccc4c3)cc2)no1`, the Potency result is “inactive”. The value for `COc1ccc(CN2C(=O)c3ccccc3NC2c2ccc(OC)c(COc3c(C)cc(NC(C)=O)cc3C)c2)cc1` (stereo not given) was “inactive”. The value for `O=S(=O)(c1cccc(O)c1)N1CCN(S(=O)(=O)c2c(F)cccc2F)CC1` was “inactive”; that for `Cc1c(C(=O)O)[nH]c2c1C(=O)CCC2` was “inactive”.

Regarding `COc1cccc(CCC(=O)NCCc2nc3ccccc3n2CCOc2ccc(C)cc2)c1`, the Potency entry is “inactive”. The value for `CCN(CCc1cn(C)cn1)c1ncnc2ccc(-c3ccc4c(c3)OCO4)cc12` was “inactive”; that for `Cc1cc(C)nc(NC(=S)N2CCN(c3cccc(C#N)c3)CC2)c1` was “inactive”; that for `COC(=O)c1ccccc1-c1ccc(/C=c2\sc3nc4cc(Br)cnc4n3c2=O)o1` was “inactive”. The entry for `O=C(O)c1ccc(-c2nn3c(=O)cc(N4CCNCC4)nc3s2)cc1` is “inactive”.

In the case of `CC1=C(C(=O)NCc2ccccc2)C(c2ccccc2Br)N=C(Nc2nc3ccccc3o2)N1` (stereo not given), the Potency result is “inactive”. Take `O=C(Nc1ccc(Cl)c(Cl)c1)Nc1nnc(C2CCCCC2)s1`: the Potency result was “inactive”. Regarding `O=C1CCCC2=C1C(c1[nH]ncc1Cl)N=C(Nc1nc3cc([S+](=O)([O-])N4CCCC4)ccc3o1)N2` (stereo not given), the Potency entry was “inactive”. Regarding `Cc1cc2c(s1)c1cnn(Cc3ccc(Cl)c(F)c3)c(=O)c1n2C`, the Potency result is “inactive”.

In the case of `C=CCNc1oc(-c2cccc(F)c2)nc1C#N`, the Potency entry is “inactive”. The entry for `Oc1ccc(CNc2cccnc2)c2cccnc12` is “inactive”. The value for `Cc1cc(C)nc(NC(=S)N2CCN(c3cc(Cl)cc(C(F)(F)F)c3)CC2)c1` was “inactive”. The value for `COc1cc(O)c(C(CC(=O)N2CC(C)CC(C)C2)c2ccc(O)cc2)c(OC)c1` (stereo not given) was “inactive”; that for `COc1cccc(C2c3c(ncn(-c4ccc5c(c4)OCO5)c3=N)Oc3ccc4ccccc4c32)c1` (stereo not given) was “inactive”; that for `O=C(OCC#CCSc1nnc(-c2ccc3ccccc3c2)o1)c1ccc(F)cc1` was “inactive”. With `Cc1cc(C)nc(NC(=S)N2CCN(c3ncnc4ccccc34)CC2)c1`, the Potency result was “inactive”. The entry for `Cc1ccc(CNc2ccc(N3CCN(C)CC3=O)cc2)cc1` is “inactive”.
